AddAB inh = less growth of phage-infected E. coli with AddAB. E. coli expressing H. pylori AddAB, absorbance growth. inhibition, % at 11.9 µM. 330,000 compounds, 0.29% hits. AID 435030; in the data active means inhibition above about 12%;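 further: 0% = vehicle wells of infected cells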
phage Ecoli inh = E. coli growth loss with phage present; growth absorbance; inhibition, % at 11.9 µM; 360,000 compounds, 0.26% hits; AID 651602; in the data active means inhibition above about 11%
E coli growth-1 = reduces bacterial viability in AddAB counter-screen | E. coli V3065 growth, OD600 absorbance, 18 h | inhibition, % at 11.9 µM | 330,000 compounds, 0.27% hits | AID 449728;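 active means inhibition above the campaign's mean inhibition across all tested compounds plus 3 SD, cut at about 9.9% in these data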;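 further: uninfected addAB+ strain grown without phage in ampicillin broth; 0% = DMSO wells and 100% = ciprofloxacin 0.95 µg/ml wells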
E coli growth-2 = inhibitors of Escherichia coli growth. OD600, 23 h; active compounds read low. OD600 absorbance (no concentration beside the values). 330,000 compounds, 0.21% hits. AID 1053175;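 active means OD600 absorbance below the run mean of sample wells minus 3.6 SD, in any replicate, cut at about 0.56 in these data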
Tat transport = blocks Tat-dependent protein export in E. coli. 340,000 compounds, 0.036% hits. inhibition, % at 10 µM. AID 488895. E. coli MC4100 TorA-mCherry Tat export, fluorescence;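 active means mean replicate inhibition at least 50% and at least half of replicates individually reaching 50%; inconclusive means only one of the two criteria met; inactive means neither criterion met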;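 further: exported cargo escapes ClpAP degradation while cytoplasmic cargo is degraded and loses fluorescence; 0% = median of neutral control wells and 100% = median of NaSCN control wells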
AI-2 QS modul = modulates the Vibrio harveyi AI-2 quorum sensing system | Vibrio harveyi JMH597 AI-2 luminescence/OD600 ratio, 9 h; active compounds read low; strain lacks LuxN and CqsS sensors; 0 = neutral-control median | activity change, % at 7.5 µM | 300,000 compounds, 0.4% hits; in the data active means activity change below about -75%, passing the limit was not always enough; inconclusive means no clear call, values can overlap the other calls;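 further: luminescence divided by OD600 gain over 9 h not by final OD600 alone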
An asterisk follows results filed as active; ? = inconclusive; . = no result shown. Compounds with a hit are over-represented: about 0.79% of the library has one in this group of screens.

SMILES	AddAB inh	phage Ecoli inh	E coli growth-1	E coli growth-2	Tat transport	AI-2 QS modul
O=C1/C(=C/c2ccc(Br)cc2)Oc2cc(O)ccc21	-2.9	1.2	-2.9	.	-5.0	15.1
CCCS(=O)(=O)N1CCCC(C(=O)NCCCN2CCCC2=O)C1 (configuration not stated)	15.1*	-0.1	10.8*	0.681	4.0	20.8
Cc1nnc(SCC2=C(C(=O)O)N3C(=O)C(NC(=O)Cn4nc(C(F)F)cc4C)C3SC2)s1 (configuration not stated)	2.9	4.1	-1.0	0.488*	-7.2	-6.6
O=C(CSc1ncccn1)Nc1ncc(C(F)(F)F)cc1Cl	-1.4	1.1	1.9	0.633	0.5	15.4
Cc1ccn2c(Nc3ccc4c(c3)OCO4)c(-c3ccccn3)nc2c1	6.5	2.2	3.0	0.427*	-11.9	20.4
CC(C)(C)C(=O)ON=C(N)c1c(Cl)cccc1Cl	.	.	.	0.643	.	.
CCc1ccc(OCC(=O)NN=C(C)c2ccc(OC(F)F)cc2)cc1	.	.	.	0.714	.	.
O=C1NC(=O)C(c2cn(-c3ccccc3)nc2-c2ccc(F)cc2)N1 (configuration not stated)	4.4	2.0	3.0	0.72	-8.6	-86.2*
CCOC(=O)c1c(N=CN(C)C)sc2c1CCC2	.	.	.	0.672	.	.
CC(=NNS(C)(=O)=O)c1ccccc1	.	.	.	0.7	.	.
COc1cccc(-n2nnc(S(=O)(=O)c3ccc(C)cc3)c2N)c1	0.5	0.4	0.3	0.674	-5.7	-92.1*
O=C(CCc1ccccc1)Nc1ccc(S(=O)(=O)N2CCCC2)cc1	4.9	5.5	5.3	0.658	2.3	-89.3*
CC1C(NC(=O)C(=NOC(C)(C)C(=O)O)c2csc(N)n2)C(=O)N1S(=O)(=O)O (configuration not stated)	.	.	.	0.0585*	.	.
O=C(Oc1ccc2c(=O)c(Oc3ccc4ccccc4c3)coc2c1)c1ccco1	-3.4	2.0	-1.9	0.688	-6.5	-82.2*
O=C(NNC(=S)NC(=O)c1cccnc1)c1ccc(F)cc1	-2.9	-5.4	-4.0	0.533	-5.3	-83.5*
O=c1cnnc(NN=Cc2ccccn2)[nH]1	.	.	.	0.426*	.	.
COc1cc(C=NNC(=O)CC23CC4CC(CC(C4)C2)C3)cc(Br)c1OCC(=O)N(C)C	.	.	.	0.682	.	.
O=S(=O)(Nc1ccc(C(F)(F)F)cc1)c1cccs1	3.7	2.7	1.5	0.639	1.4	-84.9*
C=Cn1cc[n+](CC(=O)c2ccc(-c3ccccc3)cc2)c1	11.2	5.6	13.0*	0.68	2.5	-0.8
N#CC(=NNc1ccc(S(=O)(=O)N2CCOCC2)cc1)C(N)=S	.	.	.	0.81	.	.
O=C(NN=Cc1ccc(Br)cc1)c1ccccc1-n1cccc1	.	.	.	0.714	.	.
Cc1cc(C)nc(SCC(=O)Nc2ccc(N3CCOCC3)c(Cl)c2)n1	5.5	4.5	3.9	0.728	-4.8	.
CCCC(CN1CCCC1CN1C(N)=NCC1Cc1ccccc1)N1CC(Cc2ccccc2)N(CCCC2CCCC2)C1=N (configuration not stated)	.	.	.	0.34*	.	.
O=C(OCC(=O)c1c[nH]c2ccccc12)c1ccc([N+](=O)[O-])s1	4.1	4.1	1.7	0.641	-38.5	-98.9*
Cc1ccc(OCC(=O)Nc2ccc3c(c2)CCC3)c([N+](=O)[O-])n1	1.2	4.9	1.3	0.688	-2.9	17.1
SMILES	AddAB inh	phage Ecoli inh	E coli growth-1	E coli growth-2	Tat transport	AI-2 QS modul
c1ccc(-n2ncc3c(N4CCC5(CC4)OCCO5)ncnc32)cc1	0.9	1.1	2.2	0.776	-9.9	8.5
O=C(/C=C/c1ccc(Br)cc1)NC(=S)NNC(=O)c1ccco1	-5.0	-4.0	-7.8	0.723	-1.3	-100.0*
O=C(COc1ccc([N+](=O)[O-])cc1)Nc1cc(S(=O)(=O)N2CCCCC2)ccc1N1CCCCC1	0.3	4.0	-0.7	0.721	63.8*	45.9
Cc1ccc(SCc2c(C(=O)NN=Cc3ccccc3)nnn2-c2nonc2N)cc1	.	.	.	0.637	.	.
CC(C)C(CN1CCCC1CN1C(N)=NCC1Cc1ccccc1)N1CC(Cc2ccccc2)N(CCc2ccc(Cl)c(Cl)c2)C1=N (configuration not stated)	.	.	.	0.0465*	.	.
COc1ccc(O)c(/C=N/NC(=S)Nc2cccc(S(=O)(=O)N(C)C)c2)c1	4.5	0.9	2.3	.	-10.5	-5.2
O=C(NN=Cc1ccccc1C(=O)O)c1cccc(S(=O)(=O)N2CCCCC2)c1	.	.	.	0.675	.	.
Cc1nn(CC(=O)Nc2ccccc2)c(=O)c2ccccc12	0.3	1.8	0.6	0.671	-10.4	-87.8*
CCOc1ccc(C(C)=NNC(=O)Cn2nc([N+](=O)[O-])cc2C)cc1	.	.	.	0.659	.	.
CC(CCC(=O)O)C1CCC2C3C(O)CC4CC(O)CC[C@]4(C)C3CC[C@]12C (some centres not stated)	.	.	.	0.672	.	.
CCCCNC(=O)N(O)C1N(N=Cc2cccnc2)C(=S)SC1(C)C (configuration not stated)	.	.	.	0.67	.	.
COc1ccc(C=Nn2cnnc2SCCO)cc1OC	.	.	.	0.753	.	.
O=C(OCn1ncc(Br)c(Br)c1=O)c1ccc(F)cc1	-1.9	.	-3.6	0.648	4.4	-81.3*
CC(C)(C)c1ccc(C=CC(=O)O)s1	.	.	.	0.719	.	.
COc1c(Br)cc(Br)cc1C=NNC(=O)c1ccncc1	.	.	.	0.671	.	.
CCOC(=O)C(C(C)=NNC(=O)c1ccccc1[N+](=O)[O-])C(C)C (configuration not stated)	.	.	.	0.683	.	.
Cc1ccnc(NC(=O)c2ccc([N+](=O)[O-])s2)c1	13.8*	7.5	9.5	0.598	-7.6	-43.7
O=C(C[n+]1ccccc1)N/N=C/c1cc(Br)cc(Br)c1O	3.4	.	0.5	.	-1.1	-148.7*
COC(=O)c1cc(N2C(=O)C3C(C2=O)C2(C)C=CC3(C)O2)ccc1Cl (configuration not stated)	3.4	.	1.6	.	.	-238.3*
CCCCCCCCCCCCCCCC(O)C[N+](C)(C)CCO (configuration not stated)	.	2.7	.	.	51.9*	.
NCCSC1CC(=O)N(c2ccc(F)cc2)C1=O (configuration not stated)	0.1	1.1	-0.5	0.693	10.5	25.1
N/C(Cc1ccc(Cl)cc1)=N\OC(=O)c1ccccc1	0.3	1.4	2.9	0.667	1.7	-89.7*
ON=Cc1cn(-c2ccccc2)nc1-c1ccccc1	.	.	.	0.672	.	.
CC(C)C[C@@]12C(=O)N(c3cccc(Cl)c3)C(=O)N1C(c1ccc(F)cc1)C1C(=O)N(C3CCCCC3)C(=O)C12 (some centres not stated)	.	.	.	0.723	.	.
Cc1ccc(Nc2c(-c3ccccn3)nc3cc(C)ccn23)cc1	3.4	6.8	-0.7	0.396*	4.6	-59.9
SMILES	AddAB inh	phage Ecoli inh	E coli growth-1	E coli growth-2	Tat transport	AI-2 QS modul
COc1cccc2c1OC1(C)CC2NC(=O)N1c1cccc(C(=O)N2CCN(c3ccccn3)CC2)c1 (configuration not stated)	1.8	1.8	0.2	0.785	-2.5	5.0
CN(C)S(=O)(=O)c1cccc(NC(=S)N/N=C/c2ccc(O)c(O)c2O)c1	.	10.9*	.	.	6.6	14.8
CCCCc1ccc(S(=O)(=O)Nc2nnc(C)s2)cc1	3.3	-0.1	0.3	0.717	-1.2	-97.7*
Cc1ccc(Cc2c[nH]c(=S)s2)cc1	2.7	1.9	0.6	0.635	0.4	-88.9*
C=C1c2c(Cl)ccc(O)c2C(O)=C2C(=O)[C@]3(O)C(O)=C(C(N)=O)C(=O)C(N(C)C)C3C(O)C12 (some centres not stated)	.	.	.	0.0755*	.	.
CCNC(=S)NNC(=O)c1ccccn1	4.2	-0.7	-0.2	0.577	-18.5	-24.1

Compound activity from PubChem.
